# Most compounds without a hit are left out; they make up all but 5.7% or so of the library.
# ClpP mod – qHTS Assay for Activators of ClpP. ATP-dependent Clp protease proteolytic subunit (Bacillus subtilis (strain 168)), P80244. purified B. subtilis ClpP, FRET peptide cleavage, 20 min. Potency, µM (titrated, usually from 57.5 µM). hit rate 1.9% among 340,000. AID 651965, 2013; active = well fitted falling curve with a large enough effect; inconclusive = small, poorly fitted or top-dose-only effect; inactive = no such curve, though single readings can be large or run the other way; also: the source files actives as falling curves though it sought activators and does not explain the sign; nearly all actives have a fitted effect of over 65% in size
# Target sequence (P80244 whole entry, looked up): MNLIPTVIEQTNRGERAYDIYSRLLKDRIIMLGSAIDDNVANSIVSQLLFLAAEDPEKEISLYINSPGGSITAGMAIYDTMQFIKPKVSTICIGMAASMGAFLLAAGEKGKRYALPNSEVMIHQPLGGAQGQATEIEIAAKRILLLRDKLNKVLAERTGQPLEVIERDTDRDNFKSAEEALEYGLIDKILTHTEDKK
#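 ClpP 10 microg/mL final, pH 8 Tris/KCl buffer with BSA, glycerol, Tween-20; compound pinned in; FRET-FV substrate; RT 20 min; Ex320/Em430; ΔFRET vs ADEP 5.8 microM, DMSO, no enzyme.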
# D3 antag – blocks the human D3 dopamine receptor | P35462 | D3R cells, DiscoveRx beta-arrestin luminescence, antagonist mode; hits give low values | max response, negative = inhibition, % | hit rate 2.5% among 360,000 | AID 652054; in the data active = max response below about -50%; inconclusive = no clear call, values can overlap the other calls
# Target sequence (P35462 whole entry, looked up): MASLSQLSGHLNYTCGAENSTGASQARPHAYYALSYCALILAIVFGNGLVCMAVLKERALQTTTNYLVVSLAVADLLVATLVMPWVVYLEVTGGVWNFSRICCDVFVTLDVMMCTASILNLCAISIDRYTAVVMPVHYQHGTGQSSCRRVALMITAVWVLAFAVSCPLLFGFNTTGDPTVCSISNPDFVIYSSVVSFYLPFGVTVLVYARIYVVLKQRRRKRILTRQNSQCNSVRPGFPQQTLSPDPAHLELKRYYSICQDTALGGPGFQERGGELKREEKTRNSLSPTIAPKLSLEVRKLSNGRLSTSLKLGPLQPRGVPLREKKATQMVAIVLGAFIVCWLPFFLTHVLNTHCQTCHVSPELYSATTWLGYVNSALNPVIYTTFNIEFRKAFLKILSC
#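 Cells plated overnight at 1500 cells/well, then exposed to library compounds with dopamine controls for 90 minutes at 37 degrees C. DiscoveRx reagent added for 30–60 minutes at room temperature; luminescence read, quantitative HTS format.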
# GLP-1R agonist – agonists of human GLP-1 receptor; HEK293 GLP-1R CRE-luciferase, luminescence, 4-6 h; cells express a hypersensitive GLP-1R form; Potency, µM (series often up to 45.6 µM), usual class: activators; hit rate 0.007% among 380,000
# GLP1R cytotox – cytotoxic in the GLP-1 receptor inverse agonist counter-screen. HEK293 cAMP-luciferase reporter cells, luminescence, 24 h. Potency, µM (titrated, usually from 38.3 µM), hits mostly inhibitors. hit rate 0.13% among 410,000;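 also: loss of luciferase light is scored as toxicity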
#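 Compound-treated cells are incubated 24 hr at 37 deg C under 5% CO2 after a 12 hour attachment period, then luciferase detection reagent is added and luminescence is measured following 12 min at room temperature; lowered signal indicates toxicity.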
# D3 ag – D3 dopamine receptor (human) agonism; D3R DiscoveRx beta-arrestin cells, luminescence, 90 min; max activation, %; hit rate 0.58% among 410,000; AID 652048; in the data active = max activation above about 30%
#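 Agonist mode: compounds and dopamine controls were applied to plated cells for 90 min at 37 degrees C after an overnight attachment at 1500 cells/well. Luminescent read-out followed 30 - 60 minutes at room temperature with DiscoveRx detection reagent.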
# GLP-1R inv ag – acts as inverse agonist at human GLP-1 receptor | P43220 | HEK293 GLP-1R CRE-luciferase, luminescence, 24 h; GLP-1R form is constitutively active | Potency, µM (doses to about 38.3 µM), most hits filed as inhibitors | hit rate 1.6% among 410,000; also: nearly all actives have a fitted effect of over 55% in size
#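 Using stably transfected HEK293 (constitutively active GLP-1R, cAMP-luciferase reporter), compounds were incubated 24 hr and luciferase measured by luminescence.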
# A number is an active result; i = inactive; ? = inconclusive; nt = not tested or not shown. Unless noted, calls follow the shape of the dose curve; as a rule, active = well fitted curve in the direction sought with a large enough effect; inconclusive = small, poorly fitted or top-dose-only effect, or another doubt; inactive = no such curve, though single readings can be large; an effect the other way counts as inactive or inconclusive.
SMILES,ClpP mod,D3 antag,GLP-1R agonist,GLP1R cytotox,D3 ag,GLP-1R inv ag
CCOC(=O)/C(=C\c1ccc(Cl)cc1)c1nc2sc(C)c(C)c2c(=O)[nH]1,i,-63.0,i,?,i,?
O=c1c2ccccc2nc(/C=C/c2ccccc2)n1-c1ccc(O)cc1,nt,i,i,i,i,5.6µM
CCN(CC(=O)Nc1ccccc1C(F)(F)F)C(=O)CCSc1ccc(F)cc1,12.6µM,i,i,i,i,?
CC(C)[C@@]1(NC(=O)[C@H]2CC3c4cccc5[nH]cc(c45)C[C@H]3N(C)C2)O[C@@]2(O)C3CCCN3C(=O)[C@@H](Cc3ccccc3)N2C1=O (stereo partly specified),nt,nt,i,nt,nt,nt
COC(=O)C1=C(c2cc3ccccc3s2)C[C@@H]2CC[C@H]1N2C(=O)N1CCC(C)CC1,i,?,i,i,i,10µM
COc1cccc(C2(O)CCSCC2CN(C)C)c1 (stereo unspecified),3.55µM,i,i,i,i,i
CCN(CC)CC(O)c1ccc(C2CCCC2)cc1 (stereo unspecified),i,i,i,i,i,7.1µM
Fc1ccc([C@@H]2CCNC[C@H]2COc2ccc3c(c2)OCO3)cc1,i,i,i,?,i,8.9µM
CC[C@]12c3[nH]c4ccc(Cl)cc4c3CCN1C(=O)[C@@H](CC(=O)NCC13CC4CC(CC(C4)C1)C3)C[C@@H]2C(=O)N1CCN(C(=O)c2ccco2)CC1,i,?,i,?,i,?
C[C@H]1[C@H]2Cc3ccc(O)cc3[C@]1(C)CCN2CCc1ccccc1,nt,nt,nt,nt,i,nt
Oc1ccc2c3c1O[C@H]1[C@@H](O)C=C[C@H]4[C@@H](C2)NCC[C@@]341,nt,nt,nt,nt,i,nt
Oc1cc2c(cc1CN1CCN(c3ccc(F)cc3)CC1)OCO2,nt,-66.5,i,i,i,i
COc1ccccc1N1CCN(CCc2c[nH]c3cc4c(cc23)OCO4)CC1,i,-79.2,i,i,i,?
O=C(/C=C/c1ccc(F)cc1)NNC(=O)CCN1CCN(Cc2ccccc2)CC1,nt,i,i,i,i,?
O=C(CCl)c1ccc(Oc2ccc(C(=O)CCl)cc2)cc1,nt,nt,i,nt,i,nt
CC(C)n1c(N2CCN(S(=O)(=O)c3cccc([N+](=O)[O-])c3)CC2)nc2ccccc21,nt,i,i,i,i,?
N[C@@H](Cc1ccc(N(CCCl)CCCl)cc1)C(=O)O,i,i,i,?,i,?
CCOC(=O)[C@]12Cc3cc(OC)ccc3[C@H]1N(C1CCCCC1)C(=O)c1ccccc12,i,-64,i,10µM,i,2.5µM
CCCc1cnc(Nc2nc(C(N)Cc3ccc(OC)cc3)cs2)nc1 (stereo unspecified),i,i,i,?,i,?
Clc1cccc(N2CCNCC2)c1Cl,i,-56,i,i,i,?
OC[C@@H](O)[C@H]1O[C@@H]2O[C@@H](C(Cl)(Cl)Cl)O[C@@H]2[C@H]1O,nt,nt,nt,nt,i,nt
COP(=S)(OC)Oc1cc(Cl)c(Cl)cc1Cl,nt,nt,i,nt,i,nt
Cc1ccc(N2C(=O)NC(=O)/C(=C\c3cn(CC(=O)O)c4ccccc34)C2=O)cc1,i,i,i,i,i,i
O=C1NCN(c2ccccc2)C12CCN(C(c1ccccc1OC(F)(F)F)c1nnnn1Cc1ccccc1)CC2 (stereo unspecified),i,i,i,?,30,?
CN1CN(c2ccccc2)C2(CCN(CCCSc3ccccc3NC(=O)/C=C/c3ccccc3)CC2)C1=O,i,-107,i,?,i,?
SMILES,ClpP mod,D3 antag,GLP-1R agonist,GLP1R cytotox,D3 ag,GLP-1R inv ag
COc1ccc(N2C(=O)C3[C@@H](C2=O)C2(Cl)C(Cl)=C(Cl)C3(Cl)C2(OC)OC)cc1 (stereo partly specified),3.55µM,i,i,i,i,i
COc1ccc(CN2CCN(c3ccccc3)CC2)c(C)c1C,i,-75.3,i,i,i,i
COCCn1c(=NC(=O)c2ccc3c(c2)OCCO3)sc2cc(S(N)(=O)=O)ccc21,?,i,i,?,i,?
COc1cccc(NC(=O)CN(C)C(=O)c2ccccc2OCC(=O)Nc2cccc(C(F)(F)F)c2)c1,i,i,i,?,i,?
ClC1=C(Cl)[C@]2(Cl)[C@@H]3[C@H]4C[C@H]([C@@H]5O[C@H]45)[C@@H]3[C@@]1(Cl)C2(Cl)Cl,nt,nt,nt,nt,i,nt
CCOC(=O)[C@]12Cc3cc(Cl)ccc3[C@H]1N(C(C)C)C(=O)c1ccccc12,i,i,i,?,i,?
c1ccc(N2CCN(c3ccccc3)CC2)cc1,i,nt,nt,nt,nt,nt
COc1cccc(CN2CCN(c3ccc(F)cc3)CC2)c1OC,i,?,i,i,i,i
COC(=O)C1=C(c2cccc(OCc3ccccc3)c2)C[C@@H]2CC[C@H]1N2C(=O)NC1CCN(Cc2ccccc2)CC1,i,-119.9,i,i,i,?
CCOC(=O)[C@]12Cc3c(cc(OC)c(OC)c3OC)[C@H]1N(C)C(=O)c1ccccc12,i,-63,i,i,i,i
CNC(C)CC1CCCCC1 (stereo unspecified),nt,nt,i,nt,i,nt
CC(C)(O)[C@@H]1[C@H]2OC(=O)[C@@H]1[C@]1(O)C[C@H]3O[C@]34C(=O)O[C@H]2[C@]14C,nt,nt,nt,nt,i,nt
Fc1ccccc1N1CCN(Cc2ccc3c(c2)OCO3)CC1,i,?,i,i,i,i
CN1CC(C(=O)c2ccc(Cl)cc2)C(c2ccc(N(C)C)cc2)C1 (stereo unspecified),i,i,i,i,i,?
O=C(NCCSc1c(-c2ccccc2)[nH]c2ccccc12)c1ccc(S(=O)(=O)N2CCOCC2)cc1,i,nt,nt,i,i,?
Clc1ccc(-c2cn3nc4c(nc3n2)CCCC4)cc1,i,i,i,i,i,6.3µM
CCOC(=O)[C@]12Cc3cc(Cl)ccc3[C@H]1N(CC(=O)OC)C(=O)c1ccccc12,i,i,i,?,i,7.9µM
Cc1cc(NC(=O)c2cccn(Cc3cccc(Cl)c3)c2=O)no1,35.5µM,nt,i,i,i,i
CCCCCCCCOC(=O)c1ccccc1C(=O)OCCCCCCCC,nt,nt,i,nt,i,nt
Cc1ccccc1-n1c(CF)nc2ccc(N)cc2c1=O,nt,nt,nt,nt,i,nt
Cc1nc2scc(-c3ccccc3)c2c(=O)n1N=C1C=CC(=O)C=C1,nt,-82.6,i,?,i,i
Cc1ccc(C2c3c(-c4cc(C)ccc4O)n[nH]c3C(=O)N2Cc2ccco2)cc1 (stereo unspecified),i,nt,nt,?,i,?
CN1C(=O)C(O)N=C(c2ccccc2)c2cc(Cl)ccc21 (stereo unspecified),nt,nt,i,nt,i,nt
Cc1ccc(C(C)C)c(OCCn2c(=O)oc3ccccc32)c1,i,i,i,i,i,?
Cc1ccc(-n2c(/C=C/c3cc(Br)cs3)nc3ccccc3c2=O)cc1C,i,nt,nt,i,i,?
COc1cccc2c1C(=O)c1c(O)c3c(c(O)c1C2=O)CC(O)(C(C)=NO)CC3OC1CC(N)C(O)C(C)O1 (stereo unspecified),i,i,i,11.2µM,i,10µM

# Bioassay records: PubChem BioAssay, National Center for Advancing Translational Sciences (NCATS)
